# What was measured:
# Format in all cases: functional
# [1] = molecular target: Solute carrier family 2, facilitated glucose transporter member 1 (Homo sapiens) (UniProt P11166); test: ST_JUDE_LEISH: Cytotoxicity at 2uM final concentration against transgenic Leishmania Mexicana promastigotes LmGLUT1 that are glucose transport deficient and complemented with the human glucose transporter GLUT1. Activity is measured by DNA content using SYBR green in vitro
# [2] = molecular target: Hexose transporter 1 (Plasmodium falciparum) (UniProt O97467); test: ST_JUDE_LEISH: Cytotoxicity at 2uM final concentration against transgenic Leishmania Mexicana promastigotes LmPfHT that are glucose transport deficient and complemented with the Plasmodium falciparum hexose transporter. Activity is measured by DNA content using SYBR green in vitro
# [3] = molecular target: Glucose transporter (Leishmania mexicana) (UniProt O61059); test: ST_JUDE_LEISH: Cytotoxicity at 2uM final concentration against transgenic Leishmania Mexicana promastigotes LmGT2 that are glucose transport deficient and complemented with the L. Mexicana glucose transporter 2. Activity is measured by DNA content using SYBR green in vitro
# Sequence of Solute carrier family 2, facilitated glucose transporter member 1 (Homo sapiens) (P11166 whole entry): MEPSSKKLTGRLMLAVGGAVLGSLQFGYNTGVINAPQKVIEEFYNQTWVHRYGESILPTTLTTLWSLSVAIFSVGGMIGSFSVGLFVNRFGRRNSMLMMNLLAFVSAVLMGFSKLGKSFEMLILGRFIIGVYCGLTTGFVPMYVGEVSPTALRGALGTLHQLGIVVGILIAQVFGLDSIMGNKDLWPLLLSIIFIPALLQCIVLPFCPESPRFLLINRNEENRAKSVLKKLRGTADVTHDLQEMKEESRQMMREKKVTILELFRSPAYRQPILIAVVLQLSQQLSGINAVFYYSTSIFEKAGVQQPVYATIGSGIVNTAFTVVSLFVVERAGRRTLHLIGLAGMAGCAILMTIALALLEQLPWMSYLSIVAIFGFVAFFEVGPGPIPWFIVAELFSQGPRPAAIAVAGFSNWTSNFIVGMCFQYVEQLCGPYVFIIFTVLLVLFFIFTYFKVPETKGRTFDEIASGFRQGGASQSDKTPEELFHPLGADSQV
SMILES,inhibition [1] [%],inhibition [2] [%],inhibition [3] [%]
CC1(C)N=C(NC(=O)c2ccc([N+](=O)[O-])cc2)N=C(N)N1OCc1ccc2ccccc2c1,3.85,4.18,-0.07
O=C(N[C@@H](Cc1ccccc1)C(=O)NCCN1CCOCC1)c1ccc(O)c(-c2ccc(Cl)c(Cl)c2)c1,2.33,2.47,4.35
C(=NNc1nc2ccccc2[nH]1)c1ccccc1OCc1ccccc1,4.25,6.99,3.06
Nc1ccc2[nH]cc(C3CCN(CC4CCN(C(=O)/C=C/c5ccc(Cl)c(Cl)c5)CC4)CC3)c2n1,2.32,1.93,-0.49
COc1ccc(-c2cnc3ccc(N4CCCC4)nn23)cc1OC,0.89,0.65,2.83
Cc1cccc2nc(-c3cccc(-c4ccc(CNCCCN5CCCC5=O)cc4)c3)[nH]c12,9.26,6.82,6.5
CCCc1ccc(NC(=O)c2cccc(CN3CCCN(Cc4cccc(O)c4)CC3)c2)cc1,-0.09,2.34,0.71
CCC(NC(=O)c1ccccc1NC(=O)c1ccc(C)cc1)C(=O)OC (configuration not stated),-0.5,0.91,0.97
CC(=O)NCCNCc1cccc(C(=O)NCc2cccc(C(F)(F)F)c2)c1,3.26,5.92,4.88
CN1CCCC(OC(=O)c2ccccc2)C1 (configuration not stated),4.26,3.71,3.1
CC(=O)Nc1ccc(C(=O)NC2CCN(c3ccnc4cc(Cl)ccc34)C2)cc1 (configuration not stated),0.36,0.28,1.4
COc1c(F)ccc2ncc(Cl)c(CCN3CCC(NCc4ccc5c(n4)NC(=O)CS5)CC3)c12,6.45,6.77,-2.91
COc1cc(CN2CCC(C(=O)Nc3ccc(-c4cccc(C)c4)cc3)CC2)ccc1O,8.11,7.03,4.91
COc1ccc(C2C(C(=O)Nc3ccc(C)cc3Br)c3ccccc3C(=O)N2C)cc1 (configuration not stated),3.32,2.08,0.83
